Assay outcomes as filed in PubChem.
Cruzain Triton: inhibitors of Trypanosoma cruzi cruzain with detergent | purified cruzain, Z-FR-AMC fluorescence, 0.01% Triton | Potency, µM, without a hit: max response, negative = inhibition, hits mostly inhibitors | 0.43% of 200,000 active;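 note: plate controls were neutral wells for no effect and buffer without enzyme for full effect; nearly all actives have a fitted effect of over 40% in size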
Target sequence (P25779 123-467 limits assumed): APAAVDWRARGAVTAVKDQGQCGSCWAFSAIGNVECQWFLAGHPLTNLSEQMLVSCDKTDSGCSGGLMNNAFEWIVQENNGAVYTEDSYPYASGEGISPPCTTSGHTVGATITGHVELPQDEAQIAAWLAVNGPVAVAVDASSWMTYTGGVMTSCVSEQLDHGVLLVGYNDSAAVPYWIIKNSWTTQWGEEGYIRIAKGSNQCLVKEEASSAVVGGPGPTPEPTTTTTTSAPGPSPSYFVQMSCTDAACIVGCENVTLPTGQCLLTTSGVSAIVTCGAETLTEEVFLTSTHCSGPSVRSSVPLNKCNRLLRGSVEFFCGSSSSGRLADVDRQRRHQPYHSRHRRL
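In this qHTS format, compounds are incubated with 1.5 nM cruzain for 15 min at room temperature before 2 uM Z-FR-AMC is added. Release of AMC is followed at 360/450 nm, and progress is taken as the 60 s fluorescence difference.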
Cruzain noTriton: cruzain (T. cruzi) inhibition without detergent | P25779 | Potency, µM, for inactives: max response, negative = inhibition, hits mostly inhibitors | 2.3% of 200,000 active | purified cruzain, Z-FR-AMC fluorescence, no detergent;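 note: plate controls were enzyme without inhibitor for no effect and buffer without enzyme for full effect; nearly all actives have a fitted effect of over 40% in size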
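Detergent-free condition (0.00005% Triton X-100) in acetate buffer pH 5.5 with DTT. 1.5 nM enzyme and compound were pre-mixed 15 min, then 2 uM Z-FR-AMC substrate added; reaction progress from fluorescence change between first and third reads (60 s).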
Starred values were filed as active, the others as inactive. Hits are enriched below; roughly 2.5% of the tested compounds scored in any of these assays. Calls come from the whole dose curve; as a rule, active = well fitted curve in the direction sought with a large enough effect; inconclusive = small, poorly fitted or top-dose-only effect, or another doubt; inactive = no such curve, though single readings can be large; an effect the other way counts as inactive or inconclusive. Potency is the fitted concentration of half-maximal effect.

For CC(=O)Nc1ccc(OC(=O)c2cc3cc(Br)cc(Br)c3oc2=O)cc1 the results were Cruzain Triton -0.9% and Cruzain noTriton 20µM*.
`O=C(Nc1ccc(Cl)c(-c2nc3ccccc3o2)c1)c1ccc(-c2cccc([N+](=O)[O-])c2)o1` gave Cruzain Triton -2.8% and Cruzain noTriton -26.8%.
Screening CCN(CC)C(=O)CSc1nnc(CCN)o1 returned Cruzain Triton 4.2% and Cruzain noTriton -9.6%.
`CCOc1cc(C(=O)OCc2cc(=O)n3c(C)csc3n2)cc(OCC)c1OCC` gave Cruzain Triton -0.3% and Cruzain noTriton -1.1%.
Screening Cc1c(NC(=O)c2ccccc2)cccc1[N+](=O)[O-] returned Cruzain Triton -3.4% and Cruzain noTriton -15.6%.
`CCC(Oc1ccccc1)C(=O)Nc1ccc(O)c(-c2nc3cc(C)ccc3o2)c1` (stereo not drawn) gave Cruzain Triton -1.0% and Cruzain noTriton -3.8%.
`COc1ccc(-c2csc(N3C(=O)C4C5c6ccccc6C(c6ccccc65)[C@@H]4C3=O)n2)cc1` (stereo partly drawn) gave Cruzain Triton 1.5% and Cruzain noTriton 10µM*.
For Cc1cc(-n2c(SCc3ccccc3F)nc3[nH]ncc3c2=O)ccc1Cl the results were Cruzain Triton -7.4% and Cruzain noTriton inconclusive.
Screening Cc1ccc(Cn2ccc(NC(=O)c3cc(-c4ccc(F)cc4)on3)n2)cc1 returned Cruzain Triton 7.6% and Cruzain noTriton 20µM*.
Screening CC(C)c1ccc(/C=C/C(=O)Nc2nncs2)cc1 returned Cruzain Triton -5.2% and Cruzain noTriton inconclusive.
Screening Cc1ccc2onc(CC(=O)N3CCN(c4ccccc4)CC3)c2c1 returned Cruzain Triton -6.4% and Cruzain noTriton 13.3%.
Screening CCCCn1c(CCCNC(=O)c2cccc(C)c2)nc2ccccc21 returned Cruzain Triton 1.4% and Cruzain noTriton -0.8%.
`Cc1nn(-c2ccccc2)c(N2CCCC2)c1/C=N/NC(=O)c1cc(-c2ccccc2)nc2ccccc12` gave Cruzain Triton -5.3% and Cruzain noTriton 3.98µM*.
Screening COc1cccc(C(=O)NCC(=O)N/N=C/c2ccc(OC(=O)c3cccs3)c(OC)c2)c1 returned Cruzain Triton -4.0% and Cruzain noTriton 8.5%.
COc1ccc(C=O)cc1 was read as Cruzain Triton 7.7% and Cruzain noTriton 5.5%.
c1cc(CSSCc2ccncc2)ccn1 was read as Cruzain Triton 2.82µM* and Cruzain noTriton inconclusive.
For Cc1ccc(-c2nc3sccn3c2Nc2ccccc2C)cc1 the results were Cruzain Triton -12.9% and Cruzain noTriton 25.1µM*.
For O=C(/C=C/c1cccs1)c1ccc(NC(=O)c2cccc(Br)c2)cc1 the results were Cruzain Triton 0.9% and Cruzain noTriton 15.8µM*.
`CCCCCS(=O)(=O)CCCCCCCCCCn1c(-c2ccc(O)cc2)c(C)c2cc(O)ccc21` gave Cruzain Triton 9.5% and Cruzain noTriton inconclusive.
For Cc1ccccc1NS(=O)(=O)c1ccc2[nH]cc(C(=O)NC3CCCCC3)c(=O)c2c1 the results were Cruzain Triton -6.1% and Cruzain noTriton -11.0%.
`COc1cccc(NC(=O)Cn2c(=O)n(Cc3ccc(C(=O)NCc4ccc5c(c4)OCO5)cc3)c(=O)c3ccccc32)c1` gave Cruzain Triton -2.0% and Cruzain noTriton 12.6µM*.
For CCc1ccccc1NC(=O)Cn1ccn(Cc2ccccc2)c(=O)c1=O the results were Cruzain Triton -0.5% and Cruzain noTriton 9.6%.
Cc1cc(C)cc(NC(=O)C2CCCN(S(=O)(=O)c3cccc4nsnc34)C2)c1 (stereo not drawn) was read as Cruzain Triton -2.4% and Cruzain noTriton -1.1%.
`Cc1cc2nn(-c3cccc4ccccc34)nc2cc1N` gave Cruzain Triton -3.3% and Cruzain noTriton 15.8µM*.
For O=C(CSc1nc(-c2ccccc2F)nc2nc[nH]c12)Nc1c(Cl)cc(Cl)cc1Cl the results were Cruzain Triton -4.0% and Cruzain noTriton 6.31µM*.
For COc1ccc(CCNC(=O)CSc2nnc(-c3ccc(F)cc3)c3ccccc23)cc1OC the results were Cruzain Triton -3.8% and Cruzain noTriton inconclusive.
For COc1ccc(NC(=O)CSC2=Nc3ccccc3C3=NC(Cc4ccccc4)C(=O)N23)cc1Cl (stereo not drawn) the results were Cruzain Triton -4.1% and Cruzain noTriton 15.8µM*.
Screening Cc1cc(C)cc(NS(=O)(=O)c2ccc(NC(=S)NC(=O)c3cccs3)cc2)c1 returned Cruzain Triton -2.3% and Cruzain noTriton 25.1µM*.
O=C(COc1ccc2ccccc2c1Br)NC(=S)Nc1cccc(CO)c1 was read as Cruzain Triton -6.7% and Cruzain noTriton 31.6µM*.
O=C(NCCS(=O)(=O)N1CCN(c2ccc(F)cc2)CC1)C(c1ccccc1)c1ccccc1 was read as Cruzain Triton -6.0% and Cruzain noTriton inconclusive.
Cc1ccc(C(=O)NC(=S)Nc2ccc(NC(=O)c3cccs3)cc2)cc1[N+](=O)[O-] was read as Cruzain Triton -1.1% and Cruzain noTriton 10µM*.
O=C(COc1ccccc1)NCC(c1ccc(Cl)cc1)N1CCCCC1 (stereo not drawn) was read as Cruzain Triton -2.6% and Cruzain noTriton -1.4%.
For Cc1c(C(=O)N(Cc2ccc(Cl)cc2)CC2CCCO2)oc2ccc(F)cc12 (stereo not drawn) the results were Cruzain Triton -7.4% and Cruzain noTriton -4.2%.
COC1=C[C@@H](C)C2CC3OC(=O)C[C@H]4C(C)=C(OC)C(=O)C([C@@]2(C)C1=O)[C@@]34C (stereo partly drawn) was read as Cruzain Triton 3.2% and Cruzain noTriton 0.9%.
For CCn1c2ccccc2c2cc(NC(=O)C3CCN(S(=O)(=O)c4cccs4)CC3)ccc21 the results were Cruzain Triton 1.8% and Cruzain noTriton inconclusive.
CCOc1ccc(-n2nc3ccc(NC(=O)c4ccc5c(c4)OCCO5)cc3n2)cc1 was read as Cruzain Triton -3.0% and Cruzain noTriton 12.6µM*.
Screening Cc1cc(Nc2ccccc2C)n2nc(Cc3ccc(Cl)cc3)nc2n1 returned Cruzain Triton -5.2% and Cruzain noTriton -6.8%.
COC(=O)c1c(NC(=O)COC(=O)[C@@H](NS(=O)(=O)c2cccc(Cl)c2)C(C)C)sc2c1CCC2 was read as Cruzain Triton -10.5% and Cruzain noTriton 15.8µM*.
Screening O=C(COc1cccc(Cl)c1)N/N=C\c1cc2ccccc2nc1Cl returned Cruzain Triton 9.4% and Cruzain noTriton -18.5%.
For NC1=NC(=O)/C(=C\C=C\c2ccccc2)S1 the results were Cruzain Triton 3.5% and Cruzain noTriton inconclusive.
For C=C1C[C@@]23C[C@@]1(O)CC[C@@H]2[C@]12C=C[C@@H](O)[C@](C)(C(=O)O1)[C@@H]2[C@@H]3C(=O)O the results were Cruzain Triton 1.5% and Cruzain noTriton -6.0%.
`COc1ccc(Oc2ncc3nc(-c4cccs4)c(=O)n(Cc4cccs4)c3n2)cc1` gave Cruzain Triton 3.9% and Cruzain noTriton 7.94µM*.
For C=CC(=O)OCCOCCOC(=O)C=C the results were Cruzain Triton 3.8% and Cruzain noTriton -9.6%.
Screening O=[N+]([O-])c1ccc(N2CCCC2)cc1NC(c1ccccc1)c1ccccc1 returned Cruzain Triton 6.3% and Cruzain noTriton 10µM*.
For O=c1[nH]c(/C(Cl)=C/c2c(F)cccc2Cl)nc2cc(Cl)ccc12 the results were Cruzain Triton -3.8% and Cruzain noTriton inconclusive.
Screening COc1ccc(C2c3c(-c4ccccc4O)n[nH]c3C(=O)N2CCc2ccccc2)cc1 (stereo not drawn) returned Cruzain Triton -10.1% and Cruzain noTriton 31.6µM*.
